From PubChem
FBW7 act: activators of human E3 ligase FBW7; Q969H0; AlphaScreen FBW7–phospho-cyclin E peptide binding, activator screen; normalized activity (activation), % at 26.1 µM; 0.13% of 650,000 active; in the data active = normalized activity above about 1.9%;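 also: purified mutant Fbw7 with reduced substrate affinity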
MITF primary: blocks human microphthalmia-associated transcription factor. inhibition, % at 2.6 µM. 0.91% of 650,000 active. O75030. AID 1259374. AlphaScreen MITF homodimerization, bead proximity signal; in the data active = inhibition above about 50%
Target sequence (O75030 whole entry, looked up): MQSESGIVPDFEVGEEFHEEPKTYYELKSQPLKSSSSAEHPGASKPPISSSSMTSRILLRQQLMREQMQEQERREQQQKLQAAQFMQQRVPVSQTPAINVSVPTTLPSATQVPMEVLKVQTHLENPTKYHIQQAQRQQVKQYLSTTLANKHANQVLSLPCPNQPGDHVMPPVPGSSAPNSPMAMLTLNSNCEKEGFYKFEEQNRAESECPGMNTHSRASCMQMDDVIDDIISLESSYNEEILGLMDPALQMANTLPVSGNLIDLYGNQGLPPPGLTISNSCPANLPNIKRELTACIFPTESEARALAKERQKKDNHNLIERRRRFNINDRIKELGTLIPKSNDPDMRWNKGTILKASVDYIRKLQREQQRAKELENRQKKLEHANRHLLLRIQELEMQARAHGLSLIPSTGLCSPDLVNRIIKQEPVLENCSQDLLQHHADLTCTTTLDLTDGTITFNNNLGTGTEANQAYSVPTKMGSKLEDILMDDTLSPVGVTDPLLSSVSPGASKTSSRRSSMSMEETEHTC
GPR151 ag: activators of human GPR151. PathHunter beta-arrestin GPR151 cells, luminescence. activation, % at 11.2 µM. 1% of 650,000 active. AID 1508602; in the data active = activation above about 4.9%
TEAD-YAP block: TEAD-YAP interaction inhibition; inhibition, % at 9.12 µM; 1.4% of 640,000 active; HEK-TIYL cells, TEAD-Gal4/YAP UAS-luciferase luminescence; in the data active = inhibition above about 32%
Each line names hits and unclear results; the compound was inactive in the other large screens. The list is not random: actives were taken first. Their share in the collection is about 3.5%.

Cc1ccc(N2C(N)=C(C#N)C(c3cccc([N+](=O)[O-])c3)C3=C2CC(C)(C)CC3=O)cc1 (stereo not given)	none
O=[N+]([O-])c1ccccc1N1CCN(S(=O)(=O)c2ccc3ccccc3c2)CC1	none
O=C(Nc1nc(-c2ccccc2)cs1)c1cc([N+](=O)[O-])ccc1Cl	TEAD-YAP block 33
c1ccc(-c2cn3c(ccc4ccccc43)n2)cc1	TEAD-YAP block 85
CCOC(=O)c1c(C)[nH]c(-c2csc(N)n2)c1C	TEAD-YAP block 32
N#CC1=CN(Cc2ccccc2)C=C(/C=N/NC(=O)c2ccncc2)C1	none
CN1CC=C(/C=C/C2=Cc3ccccc3OC2)CC1	TEAD-YAP block 75
O=C(NNS(=O)(=O)c1ccc2ccccc2c1)c1ccc(Br)cc1	none
N#C/C(=C\c1ccc(O)c(Br)c1)c1nc(-c2ccc3c(c2)OCO3)cs1	none
CCOc1ccc(Nc2cc(C)nc3ccc(OC)cc23)cc1	none
c1cn2c(-c3ccsc3)cnc2c(Nc2ccc3[nH]ccc3c2)n1	TEAD-YAP block 56
O=C1c2ccc([N+](=O)[O-])cc2C(=O)N1c1cccc(-c2nc3ccccc3o2)c1	none
COc1ccc(C(=O)c2sc3nc4c(cc3c2N)C(=O)CCC4)cc1	none
Cn1cc(C(=O)N2CCOCC2)c(=O)c2cc(S(=O)(=O)N3CCOCC3)ccc21	none
COc1ccc(CCNc2nc(Nc3cccnc3)nc3nc[nH]c23)cc1	TEAD-YAP block 41
COC(=O)C1=C(C)NC2=C(C(=O)CC(c3cccs3)C2)C1c1cc(OC)c(Br)cc1OC (stereo not given)	TEAD-YAP block 60
Cc1cc(C(=O)N2CCCC(c3nc(-c4ccncc4)ncc3-c3ccccc3C)C2)no1 (stereo not given)	TEAD-YAP block 58
O=C(C1CCCC1)N1CCC(c2nc3c(nnn3Cc3ccccc3)c(=O)[nH]2)CC1	none
CC(=O)Nc1ccc(Nc2nc(Nc3ccncc3)nc3c2ncn3-c2ccsc2)cc1	none
Cc1nc(N2CCC(C(=O)NCCC3=CC[C@H]4C[C@@H]3C4(C)C)CC2)nc2ccccc12	none
CC1=CC(C)(C)N(S(=O)(=O)c2ccc(F)cc2)c2ccc(C)cc21	TEAD-YAP block 44
CCOc1ccc(C2C(C(=O)OC)=C(C)NC3=C2C(=O)CC(c2ccc(OC)c(OC)c2)C3)cc1OC (stereo not given)	TEAD-YAP block 40.6
CN(C)c1ccc(/C=c2\sc3nc4ccccc4n3c2=O)cc1	TEAD-YAP block 74
CCCCCN1/C(=C\C=C\c2n(CCCC)c3cc(Cl)c(Cl)cc3[n+]2CCCCC)N(CCCC)c2cc(Cl)c(Cl)cc21	TEAD-YAP block 44
CCN(CC)C(=O)c1ccc(S(=O)(=O)c2ccc(Br)cc2)c([N+](=O)[O-])c1	TEAD-YAP block 49
CCCN1C(=O)COc2ccc(-c3csc(NC(=O)C(CC)CC)n3)cc21	TEAD-YAP block 31.9
COc1cc(OC)cc(C(=O)Nc2cc(C(=O)N(C)Cc3ccccc3)ccc2N2CC3CC(C2)c2cccc(=O)n2C3)c1 (stereo not given)	none
Cn1cnnc1-c1ccc(Nc2ncc(F)c(-c3ccccc3)n2)cc1	TEAD-YAP block 40.6
COc1ccc2nc(C)cc(Nc3ccc(N4CCN(C)CC4)cc3)c2c1	TEAD-YAP block 77
COc1cccc(C2Nc3ccc(C(=O)c4ccccc4)cc3NC3=C2C(=O)CCC3)c1 (stereo not given)	TEAD-YAP block 60.0
Fc1ccc(C2=NNC(=NC3CC3)SC2)cc1F	TEAD-YAP block 65
CCOC(=O)c1c(NC(=O)C2CCCCC2)sc2c1CCC(C)C2 (stereo not given)	none
COc1ccc(NC(=S)NNc2ccc(C(=O)O)cc2)cc1	TEAD-YAP block 39.5
O=C(Nc1ccc(Cl)c(Cl)c1)c1cnn2c1NC(c1ccccc1)CC2C(F)(F)F (stereo not given)	none
CCN1CCCC1CNC(=O)c1ccc2c(=O)n(Cc3ccc(OC)cc3)c(=S)[nH]c2c1 (stereo not given)	none
O=C(O)CNc1c2ccccc2nc2ccccc12	none
Cc1ccc(NC(=O)c2cc(-c3ccco3)on2)cc1C	none
Cc1ccncc1-c1ncn(-c2ccc(Nc3nccc(-c4cc(F)cc(N5CCOCC5)c4)n3)cc2)n1	none
COCC(=O)Nc1cnn(-c2cccc(C(=O)NCC3OCCc4ccccc43)c2)c1 (stereo not given)	none
COc1cc(/C=N/NC(=O)CC2C(=O)NN=C2C)cc(OC)c1OC(C)=O (stereo not given)	none
COc1ccc(/C=C2\C(=O)N(c3cccc(Cl)c3)N=C2C)cc1[N+](=O)[O-]	none
COc1ccc(Br)cc1C(=O)N/C(=C\c1cccc([N+](=O)[O-])c1)C(=O)Nc1cccc(Cl)c1C	none
Clc1ncnc2c1nc1n2CCCCC1	none
COc1cccc(/C=N/NC(=O)c2cncc(Br)c2)c1O	MITF primary 90, TEAD-YAP block 80
Nc1c(Cl)cc(Cl)cc1C(=O)OCC(=O)N1CCCc2ccccc21	none
O=C(O[C@@H]1Cc2c(O)cc(O)cc2O[C@@H]1c1cc(=O)c(O)c2c(O)c(O)cc([C@H]3Oc4cc(O)cc(O)c4C[C@H]3O)c2c1)c1cc(O)c(O)c(O)c1	MITF primary 106
COc1cc(/C(C)=N/NC(=O)c2cc(-c3cccc4ccccc34)n[nH]2)ccc1O	none
O=C(Nc1ccc(O)cc1)c1c(O)c2c([nH]c1=O)CCCC2	TEAD-YAP block 68
CCOc1cc(/C=C2\SC(N)=NC2=O)ccc1OCc1ccc(Br)cc1	none
O=C(COc1ccccc1-c1ccccc1)N/N=C/c1ccccn1	TEAD-YAP block 51
CCOC(=O)/C(C#N)=N/Nc1ccc2c(c1)OCCO2	none
Cc1ccc(CNC(=O)c2cc(S(=O)(=O)N3CCOCC3)cn2C)o1	none
